# Reference: PubChem BioAssay
# The source made the active and inactive calls.
# Columns and labels:
# [1] = system: PRMT1 (protein arginine N-methyltransferase 1); assay: PRMT1 binders on small-molecule microarrays, primary screen, biochemical, small-molecule microarray, 635 nm fluorescence (AID 1088); conditions: small-molecule microarray binding, higher = more signal;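 note: binding of Prmt1 protein to compounds spotted on small-molecule microarray slides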
# [2] = yeast growth modulation, basal conditions, primary screen, YJM789 clinical isolate, OD600, 24 h (AID 1089);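 note: growth of clinical yeast isolate S. cerevisiae YJM 789 seeded 1000 cells per well; test concentration not given here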; conditions: S. cerevisiae YJM789 growth, higher = more signal, called active from +8 up or from −8 down
# [3] = fission yeast growth modulation, primary screen, strain 972, OD600, 24 h, no modulator (AID 1090);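 note: basal condition with compound alone and no growth modifier present; test concentration not given here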; conditions: S. pombe 972 growth, higher = more signal, called active from +8 up or from −8 down
# [4] = S. cerevisiae growth modulation with rapamycin, primary screen, strain BY4716, OD600, 96 h (AID 1091); conditions: higher = more signal, called active from +8 up or from −8 down; note: test concentration not given here
# [5] = molecular target: Torsin-1A-interacting protein 2 (Homo sapiens) (UniProt Q8NFQ8); assay: LULL1 binders on small-molecule microarray, primary screen, cell lysate, human LULL1 lysate, 635/667 nm fluorescence (AID 1092); conditions: hLULL1 lysate binding, 635 nm fluorescence, higher = more signal;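 note: probe is lysate of COS7 cells overexpressing human LULL1; score merges per-feature 667 nm fluorescence with signal-to-noise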
# [6] = E. coli growth modulation, two-sided OD650, primary screen, E. coli filamentation project, strain DRC41, 24 h (AID 1093); conditions: OD650, 24 h, higher = more signal, called active from +8 up or from −8 down;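 note: MC1000 strain lacking acrAB efflux and sulA so SOS filamentation is blocked; test concentration not given here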
# [7] = small-molecule microarray binders of probe aLefty2, primary screen, biochemical, biotinylated probe, 635/667 nm fluorescence (AID 1094); conditions: higher = more signal;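 note: score merges spot fluorescence near 667 nm with spot signal-to-noise ratio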
# [8] = system: Noggin (protein binding on small-molecule microarray); assay: Noggin binders on small-molecule microarray, primary screen, biochemical, 635/667 nm fluorescence (AID 1095); conditions: 635 nm fluorescence, higher = more signal;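 note: score merges 667 nm feature fluorescence with signal to noise over triplicate slides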
# [9] = molecular target: Neurogenic locus notch homolog protein 3 (Homo sapiens) (UniProt Q9UM47); assay: NOTCH3 binders on small-molecule microarray, primary screen, biochemical, 635/667 nm fluorescence (AID 1096); conditions: NOTCH3 binding, 635 nm fluorescence, higher = more signal
# [10] = small-molecule microarray binders of probe aEGFR, primary screen, biochemical, biotinylated probe, 635/667 nm fluorescence (AID 1097); conditions: higher = more signal;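 note: probe is a biotinylated anti-EGFR antibody binding compounds printed on slides; score combines fluorescence near 667 nm and signal to noise of each spot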
# [11] = system: Plasmodium falciparum Sir2 (PF13_0152, Sir2A); assay: pfSir2 binders on small-molecule microarrays, primary screen, biochemical, small-molecule microarray, 635 nm fluorescence (AID 1098); conditions: small-molecule microarray binding, fluorescence 635 nm; higher = more signal;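 note: score merges spot fluorescence intensity with its signal-to-noise ratio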
# [12] = small-molecule microarray binders of probe aDKK1, primary screen, biochemical, biotinylated probe, 635/667 nm fluorescence (AID 1099); conditions: higher = more signal;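 note: score merges 667nm spot fluorescence with signal to noise across triplicate slides; reference of the scale not given here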
# [13] = small-molecule microarray binders of probe aCHRDL2, primary screen, biochemical, biotinylated probe, 635/667 nm fluorescence (AID 1100); conditions: higher = more signal
# [14] = splicing luciferase reporter signal modulators, primary screen, spliceosome inhibition project, cell-based, HEK293, splice +/- reporter (AID 1101); conditions: luminescence, 24 h, higher = more signal, called active from +8 up or from −8 down;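 note: HEK293 cells carrying a splicing-competent luciferase reporter gene; test concentration not given here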
# [15] = molecular target: Fibroblast growth factor 10 (Homo sapiens) (UniProt O15520); assay: FGF10 binders on small-molecule microarrays, primary screen, biochemical, small-molecule microarray, 635 nm fluorescence (AID 1102); conditions: FGF10 binding, fluorescence 635 nm, higher = more signal
# [16] = system: glycogen synthase kinase-3 (GSK3A per assay name; protocol says GSK3B); assay: GSK3 binders on small-molecule microarrays, primary screen, biochemical, small-molecule microarray, 635 nm fluorescence, GSK3A (AID 1103); conditions: small-molecule microarray binding, fluorescence 635 nm; higher = more signal; note: the record names both GSK3A and GSK3B
# [17] = molecular target: Epidermal growth factor receptor (Homo sapiens) (UniProt P00533); assay: EGFR binders on small-molecule microarrays, primary screen, biochemical, small-molecule microarray, 635 nm fluorescence (AID 1104); conditions: EGFR binding, higher = more signal;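 note: score merges 667 nm emission intensity with spot signal to noise over triplicate slides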
# [18] = molecular target: Follistatin-related protein 3 (Homo sapiens) (UniProt O95633); assay: FSTL3 binders on small-molecule microarrays, primary screen, biochemical, small-molecule microarray, 635 nm fluorescence (AID 1105); conditions: FSTL3 binding, higher = more signal;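 note: score merges emission near 667 nm and signal to noise per printed spot across three slides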
# [19] = molecular target: Dickkopf-related protein 1 (Homo sapiens) (UniProt O94907); assay: DKK1 binders on small-molecule microarrays, primary screen, biochemical, small-molecule microarray, 635 nm fluorescence scan (AID 1106); conditions: DKK1 binding, higher = more signal;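 note: score merges emission near 667 nm with signal to noise over three replicate slides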
# [20] = system: Inhibin beta A chain (activin A); assay: INHBA (activin A) binders on microarrays, primary screen, biochemical, small-molecule microarray, 635 nm fluorescence scan (AID 1107); conditions: small-molecule microarray binding, higher = more signal;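 note: mouse activin A protein probed at 4.33 µg/mL on printed slides; score merges bound-protein fluorescence near 667 nm with spot signal-to-noise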
# Chain of Dickkopf-related protein 1 (Homo sapiens) (O94907 whole entry, looked up): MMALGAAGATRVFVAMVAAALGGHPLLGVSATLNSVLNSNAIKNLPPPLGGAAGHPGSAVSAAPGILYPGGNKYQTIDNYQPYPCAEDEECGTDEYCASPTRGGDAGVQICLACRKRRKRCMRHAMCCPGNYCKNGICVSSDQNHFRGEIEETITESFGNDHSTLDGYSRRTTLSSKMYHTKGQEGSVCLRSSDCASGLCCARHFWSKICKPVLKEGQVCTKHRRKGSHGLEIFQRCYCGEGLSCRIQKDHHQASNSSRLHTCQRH
# Chain of Epidermal growth factor receptor (Homo sapiens) (P00533 whole entry, looked up): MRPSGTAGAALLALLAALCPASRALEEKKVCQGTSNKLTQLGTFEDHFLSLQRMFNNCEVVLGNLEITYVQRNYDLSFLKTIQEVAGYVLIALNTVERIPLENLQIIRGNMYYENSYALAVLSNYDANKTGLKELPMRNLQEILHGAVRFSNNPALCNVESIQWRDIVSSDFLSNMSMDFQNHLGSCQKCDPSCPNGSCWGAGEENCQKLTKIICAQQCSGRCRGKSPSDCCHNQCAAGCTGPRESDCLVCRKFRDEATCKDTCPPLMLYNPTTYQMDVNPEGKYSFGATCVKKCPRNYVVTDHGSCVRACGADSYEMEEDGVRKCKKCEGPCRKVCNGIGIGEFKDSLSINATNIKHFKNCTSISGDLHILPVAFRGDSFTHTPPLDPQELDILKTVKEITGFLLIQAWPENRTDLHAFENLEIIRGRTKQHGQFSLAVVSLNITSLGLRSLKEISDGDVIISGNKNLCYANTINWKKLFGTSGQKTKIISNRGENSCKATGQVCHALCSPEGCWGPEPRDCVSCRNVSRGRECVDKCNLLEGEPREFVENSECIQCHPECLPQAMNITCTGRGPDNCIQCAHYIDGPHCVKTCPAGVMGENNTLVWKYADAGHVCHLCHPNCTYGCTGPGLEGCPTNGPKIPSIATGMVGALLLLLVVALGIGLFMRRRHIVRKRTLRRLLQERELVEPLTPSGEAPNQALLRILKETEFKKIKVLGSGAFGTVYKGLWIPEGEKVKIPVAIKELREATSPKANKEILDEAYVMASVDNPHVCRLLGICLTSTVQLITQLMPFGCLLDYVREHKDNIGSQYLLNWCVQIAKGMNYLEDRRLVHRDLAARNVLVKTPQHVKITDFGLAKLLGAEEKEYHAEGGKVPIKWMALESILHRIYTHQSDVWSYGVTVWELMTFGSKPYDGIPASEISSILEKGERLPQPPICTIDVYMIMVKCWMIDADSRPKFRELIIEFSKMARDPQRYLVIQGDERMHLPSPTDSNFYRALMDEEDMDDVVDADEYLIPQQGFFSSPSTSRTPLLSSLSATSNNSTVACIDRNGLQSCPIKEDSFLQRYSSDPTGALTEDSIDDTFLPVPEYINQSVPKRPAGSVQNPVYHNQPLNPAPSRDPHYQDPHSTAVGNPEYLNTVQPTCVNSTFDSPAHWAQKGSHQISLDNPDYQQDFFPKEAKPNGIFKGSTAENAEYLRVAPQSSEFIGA
# Chain of Neurogenic locus notch homolog protein 3 (Homo sapiens) (Q9UM47 whole entry, looked up): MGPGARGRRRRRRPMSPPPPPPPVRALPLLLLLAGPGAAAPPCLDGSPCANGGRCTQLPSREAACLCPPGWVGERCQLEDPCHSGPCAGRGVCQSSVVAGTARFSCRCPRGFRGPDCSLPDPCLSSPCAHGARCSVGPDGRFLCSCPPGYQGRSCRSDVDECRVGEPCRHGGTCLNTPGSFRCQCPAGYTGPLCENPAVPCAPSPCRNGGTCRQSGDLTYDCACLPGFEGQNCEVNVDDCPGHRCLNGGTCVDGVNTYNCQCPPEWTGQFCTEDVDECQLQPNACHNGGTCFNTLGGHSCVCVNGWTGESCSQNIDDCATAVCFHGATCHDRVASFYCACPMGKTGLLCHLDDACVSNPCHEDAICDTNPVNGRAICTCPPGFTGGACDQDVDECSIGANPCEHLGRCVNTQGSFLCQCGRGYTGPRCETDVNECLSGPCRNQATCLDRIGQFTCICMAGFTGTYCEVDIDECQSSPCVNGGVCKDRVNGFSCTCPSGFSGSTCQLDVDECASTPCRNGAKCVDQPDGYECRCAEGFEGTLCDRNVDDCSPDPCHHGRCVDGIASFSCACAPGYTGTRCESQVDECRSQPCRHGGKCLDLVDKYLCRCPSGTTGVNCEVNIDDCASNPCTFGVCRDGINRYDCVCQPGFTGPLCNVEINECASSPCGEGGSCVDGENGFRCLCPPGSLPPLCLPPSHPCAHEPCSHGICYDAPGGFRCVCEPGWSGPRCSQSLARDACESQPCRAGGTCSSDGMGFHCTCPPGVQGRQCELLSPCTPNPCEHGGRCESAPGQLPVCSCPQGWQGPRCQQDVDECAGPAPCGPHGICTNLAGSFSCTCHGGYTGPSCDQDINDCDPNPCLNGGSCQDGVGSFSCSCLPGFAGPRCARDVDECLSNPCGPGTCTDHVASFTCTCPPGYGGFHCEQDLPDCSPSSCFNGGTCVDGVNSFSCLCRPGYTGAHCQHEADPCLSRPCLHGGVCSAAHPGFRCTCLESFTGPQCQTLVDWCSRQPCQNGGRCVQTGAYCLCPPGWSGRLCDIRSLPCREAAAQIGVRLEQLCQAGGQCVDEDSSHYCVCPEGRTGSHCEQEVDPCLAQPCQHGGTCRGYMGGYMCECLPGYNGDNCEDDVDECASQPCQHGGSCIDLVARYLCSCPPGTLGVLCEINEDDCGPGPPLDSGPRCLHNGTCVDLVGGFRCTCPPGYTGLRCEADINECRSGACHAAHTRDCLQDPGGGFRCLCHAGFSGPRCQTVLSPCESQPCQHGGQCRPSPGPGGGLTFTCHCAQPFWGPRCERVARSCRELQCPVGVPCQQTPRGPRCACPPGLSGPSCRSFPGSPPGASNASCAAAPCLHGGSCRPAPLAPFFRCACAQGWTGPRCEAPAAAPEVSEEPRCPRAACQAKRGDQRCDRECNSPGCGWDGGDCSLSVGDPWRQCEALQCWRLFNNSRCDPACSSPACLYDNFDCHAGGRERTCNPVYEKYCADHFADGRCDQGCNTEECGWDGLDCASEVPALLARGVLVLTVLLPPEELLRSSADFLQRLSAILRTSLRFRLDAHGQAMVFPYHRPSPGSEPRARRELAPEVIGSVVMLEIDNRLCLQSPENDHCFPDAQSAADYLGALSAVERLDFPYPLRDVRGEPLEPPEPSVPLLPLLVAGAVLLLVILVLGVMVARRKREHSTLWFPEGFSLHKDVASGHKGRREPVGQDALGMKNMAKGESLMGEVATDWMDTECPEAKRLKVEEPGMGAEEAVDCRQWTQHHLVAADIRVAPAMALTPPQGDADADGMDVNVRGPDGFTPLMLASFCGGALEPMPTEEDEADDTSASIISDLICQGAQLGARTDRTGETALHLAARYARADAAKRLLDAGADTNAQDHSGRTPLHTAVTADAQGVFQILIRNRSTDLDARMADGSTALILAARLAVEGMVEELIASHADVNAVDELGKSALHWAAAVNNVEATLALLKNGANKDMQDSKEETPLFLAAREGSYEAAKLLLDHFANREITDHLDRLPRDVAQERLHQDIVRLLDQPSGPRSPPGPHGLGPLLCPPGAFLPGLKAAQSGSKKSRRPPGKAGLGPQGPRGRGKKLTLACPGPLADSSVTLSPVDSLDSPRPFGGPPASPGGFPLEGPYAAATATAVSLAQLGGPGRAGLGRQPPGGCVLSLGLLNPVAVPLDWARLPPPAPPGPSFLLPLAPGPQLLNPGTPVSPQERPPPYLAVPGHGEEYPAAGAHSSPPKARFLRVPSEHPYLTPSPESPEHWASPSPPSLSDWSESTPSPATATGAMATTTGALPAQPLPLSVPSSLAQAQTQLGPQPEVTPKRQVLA
# Chain of Follistatin-related protein 3 (Homo sapiens) (O95633 whole entry, looked up): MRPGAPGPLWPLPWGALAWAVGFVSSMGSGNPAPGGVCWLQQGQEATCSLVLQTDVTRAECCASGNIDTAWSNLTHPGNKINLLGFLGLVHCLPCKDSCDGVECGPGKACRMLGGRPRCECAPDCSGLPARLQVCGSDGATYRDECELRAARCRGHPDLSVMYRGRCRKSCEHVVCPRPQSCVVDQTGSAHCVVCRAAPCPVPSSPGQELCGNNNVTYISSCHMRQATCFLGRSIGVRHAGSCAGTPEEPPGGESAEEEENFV
# Chain of Torsin-1A-interacting protein 2 (Homo sapiens) (Q8NFQ8 whole entry, looked up): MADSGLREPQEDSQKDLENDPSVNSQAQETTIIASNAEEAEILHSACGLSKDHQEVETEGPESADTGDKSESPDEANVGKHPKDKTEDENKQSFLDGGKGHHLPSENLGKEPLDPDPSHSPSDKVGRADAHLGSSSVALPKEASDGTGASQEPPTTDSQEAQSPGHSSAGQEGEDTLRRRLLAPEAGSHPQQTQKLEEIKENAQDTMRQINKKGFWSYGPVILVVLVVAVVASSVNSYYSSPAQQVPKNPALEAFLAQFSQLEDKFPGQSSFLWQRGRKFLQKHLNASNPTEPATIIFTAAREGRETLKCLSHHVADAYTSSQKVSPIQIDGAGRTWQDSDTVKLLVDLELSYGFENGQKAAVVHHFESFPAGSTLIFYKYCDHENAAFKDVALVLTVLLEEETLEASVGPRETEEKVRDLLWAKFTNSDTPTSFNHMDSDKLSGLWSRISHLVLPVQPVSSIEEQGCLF
# Chain of Fibroblast growth factor 10 (Homo sapiens) (O15520 whole entry, looked up): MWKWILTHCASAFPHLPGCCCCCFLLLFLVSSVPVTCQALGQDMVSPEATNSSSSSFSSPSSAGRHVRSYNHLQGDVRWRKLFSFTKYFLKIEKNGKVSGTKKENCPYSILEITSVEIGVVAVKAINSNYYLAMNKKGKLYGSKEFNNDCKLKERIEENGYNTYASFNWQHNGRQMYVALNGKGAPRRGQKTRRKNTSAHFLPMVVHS
SMILES,composite z-score [1],z-score [2],z-score [3],z-score [4],composite z-score [5],z-score [6],composite z-score [7],composite z-score [8],composite z-score [9],composite z-score [10],composite z-score [11],composite z-score [12],composite z-score [13],z-score [14],composite z-score [15],composite z-score [16],composite z-score [17],composite z-score [18],composite z-score [19],composite z-score [20]
COc1cc2c(cc1OC)CN(C(=O)[C@H]1[C@@H]3C(=O)O[C@@H](c4ccccc4)[C@@H](c4ccccc4)N3[C@@H](c3ccccc3OCCO)[C@]13C(=O)Nc1ccc(C#CCCO)cc13)CC2,1.52,2.11 (inactive),-0.0834 (inactive),3.66 (inactive),1.61,-0.302 (inactive),-0.0499,1.71,1.02,-0.0531,1.37,-0.112,-0.294,-0.826 (inactive),0.786,1.28,0.47,0.964,0.518,0.931
[N-]=[N+]=NCc1ccccc1[C@@H]1OC(c2ccc(OCCCO)cc2)=N[C@]1(CCS(=O)(=O)c1ccccc1)C(=O)N1CCCCC1,1.56,-0.238 (inactive),0.454 (inactive),1.44 (inactive),2.94,0.622 (inactive),0.0563,0.36,1.02,0.208,1.65,0.0798,0.904,-0.162 (inactive),0.828,1.29,0.453,1.19,-0.154,1.08
Cc1ccc([C@H]2C(C(=O)O)=CCN2S(=O)(=O)c2ccc(C)cc2)cc1,0.472,-0.76 (inactive),0.366 (inactive),-0.18 (inactive),2.82,-0.264 (inactive),0.228,0.11,0.189,-0.0828,0.487,0.215,0.761,0.0638 (inactive),0.214,0.47,-0.327,0.312,-0.345,1.03
C=CCOC(=O)[C@H]1[C@@H]2C(=O)O[C@@H](c3ccccc3)[C@@H](c3ccccc3)N2[C@@H](c2ccc(OCCOC(=O)[C@@H]3C[C@@H]4C(=O)N5CCC[C@H]5C(=O)N4[C@@H]3c3cccc(OCCO)c3)cc2)[C@]12C(=O)Nc1ccc(I)cc12,1.56,0.151 (inactive),1.04 (inactive),2.23 (inactive),2.09,-0.443 (inactive),-0.117,1.86,1.08,0.0032,1.59,-0.214,-0.158,0.0567 (inactive),1.42,1.15,0.702,1.39,1.2,0.76
Cc1ccc(S(=O)(=O)N2C[C@@H](C(=O)O)[C@H](Sc3ccccc3)C[C@H]2c2ccccc2)cc1,1.55,-0.552 (inactive),0.972 (inactive),-0.727 (inactive),3.41,-0.385 (inactive),0.237,0.228,0.988,0.0478,1.47,0.707,0.999,1.64 (inactive),1.15,0.586,0.14,1.29,-0.503,0.49
